# Measured values published in PubChem BioAssay (NCATS).
# Several values for one entry are separate records, joined by “and”; a condition that tells them apart may be missing. Identical values can stand only once. Records with an inconclusive call do not appear. Where a call stands in place of a potency, no number is given. Activity calls are given as the source filed them. Unless noted, the call rests on the fitted dose curve; in most records, active means well fitted curve in the direction sought with a large enough effect; inconclusive means small, poorly fitted or top-dose-only effect, or another doubt; inactive means no such curve, though single readings can be large; an effect the other way counts as inactive or inconclusive.
# What was measured:
# [1] = Cell Viability - Jurkat (AID 426;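 active means dose-dependent loss of cell ATP signal giving a full or clear fitted curve, ranked by lower potency value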; further: potency means the concentration at half of the fitted maximal effect); conditions: qHTS
# How it was run: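 Jurkat (Clone E6-1) cells, 5000/well in complete medium, exposed to compounds for 40 hr at 37C; intracellular ATP measured by CellTiter-Glo luminescence after 20 min at room temperature. AC50 from Hill fits.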
# [2] = target: Mitogen-activated protein kinase 10 (Mus musculus) (UniProt Q61831); assay: JNK3 AlphaScreen Assay (AID 530; active means well fitted curve in either direction with a large enough effect, not every such curve was filed as active;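 further: kinase came from lysate of stimulated human HepG2 cells; signal reports phosphorylation of biotinylated GST-cJun 1-79 at Ser73 with 10 µM ATP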); conditions: JNK3 lysate, c-Jun phosphorylation; series mostly up to 11.4 µM
# How it was run: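 Inhibitors reduce antibody binding to phosphorylated biotin-cJun, lowering AlphaScreen luminescence. Lysates from HepG2 cells pre-activated by IL-1beta plus TNF-alpha supplied JNK3; compounds were titrated.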
# [3] = target: Cytochrome P450 3A4 (Homo sapiens) (UniProt P08684); assay: qHTS Assay for Inhibitors and Substrates of Cytochrome P450 3A4 (AID 884); conditions: recombinant CYP3A4, Luciferin-PPXE luminescence; series mostly up to 57.1 µM; further: nearly all actives have a fitted effect of over 50% in size
# Chain of Cytochrome P450 3A4 (Homo sapiens) (P08684 whole entry, looked up): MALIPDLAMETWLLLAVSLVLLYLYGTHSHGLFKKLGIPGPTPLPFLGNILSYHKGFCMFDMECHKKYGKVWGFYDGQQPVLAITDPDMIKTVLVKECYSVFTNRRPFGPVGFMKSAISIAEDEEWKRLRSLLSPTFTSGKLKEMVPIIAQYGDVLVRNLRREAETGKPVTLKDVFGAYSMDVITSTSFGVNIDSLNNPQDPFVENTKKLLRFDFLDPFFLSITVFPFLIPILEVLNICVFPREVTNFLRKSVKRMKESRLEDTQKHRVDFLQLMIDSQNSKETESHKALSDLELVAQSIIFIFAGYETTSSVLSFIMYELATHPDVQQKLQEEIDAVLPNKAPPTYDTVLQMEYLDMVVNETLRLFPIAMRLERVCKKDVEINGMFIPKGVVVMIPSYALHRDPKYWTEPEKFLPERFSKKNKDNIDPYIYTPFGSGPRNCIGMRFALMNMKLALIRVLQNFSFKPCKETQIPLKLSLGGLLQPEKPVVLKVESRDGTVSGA
# How it was run: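 20 nM human CYP3A4 with 25 uM Luciferin-PPXE (at KM) in 200 mM KPO4, preincubated 10 min with compound; NADPH regeneration started a 60 min RT reaction. Luciferin detected by luminescence, normalized to 57 uM ketoconazole as full inhibition.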
# [4] = MultiTox-Fluor Cytotoxicity Assay - LYMP1-002 - Dead Cells (AID 960); conditions: LYMP1-002 lymphoblastoid cells, dead-cell protease fluorescence; series mostly up to 46.1 µM; further: nearly all actives have a fitted effect of over 60% in size
# How it was run: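 Human lymphoblastoid LYMP1-002 cells, 2500/well, treated 16 h at 37 C; dead-cell protease cleavage of bis-AAF-R110 read by fluorescence (485/520); normalized to DMSO and 15 uM tetraoctylammonium bromide; AC50 from Hill fit.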
# [5] = Cell Viability - LYMP2-009 (AID 968); conditions: LYMP2-009 lymphoblastoid cell viability; series mostly up to 92.2 µM;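 further: cells exposed to compound for 24 h at 37 °C; nearly all actives have a fitted effect of over 55% in size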
# [6] = Cell Viability - LYMP2-019 (AID 973); conditions: LYMP2-019 lymphoblastoid cell line viability; series mostly up to 92.2 µM;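 further: cells exposed to compound for 24 h at 37 °C; nearly all actives have a fitted effect of over 55% in size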
# How it was run: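 Human lymphoblastoid LYMP2-019 cells (2500/well) preincubated 5 h at 37 C, then treated 24 h at 37 C in complete medium. Viability by CellTiter-Glo ATP luminescence after 30 min at room temperature; AC50 from Hill fits.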
# [7] = target: Glucocorticoid receptor (Homo sapiens) (UniProt P04150); assay: qHTS assay for small molecule agonists of glucocorticoid receptor signaling (AID 588532; active means well fitted curve in the direction sought with a large enough effect in the signal ratio, with a control signal flat; the % refers to the signal ratio); conditions: HeLa MMTV-bla, beta-lactamase ratio, agonist, 18 h; stronger effect = higher value; percent of dexamethasone control, DMSO zero
# Chain of Glucocorticoid receptor (Homo sapiens) (P04150 whole entry, looked up): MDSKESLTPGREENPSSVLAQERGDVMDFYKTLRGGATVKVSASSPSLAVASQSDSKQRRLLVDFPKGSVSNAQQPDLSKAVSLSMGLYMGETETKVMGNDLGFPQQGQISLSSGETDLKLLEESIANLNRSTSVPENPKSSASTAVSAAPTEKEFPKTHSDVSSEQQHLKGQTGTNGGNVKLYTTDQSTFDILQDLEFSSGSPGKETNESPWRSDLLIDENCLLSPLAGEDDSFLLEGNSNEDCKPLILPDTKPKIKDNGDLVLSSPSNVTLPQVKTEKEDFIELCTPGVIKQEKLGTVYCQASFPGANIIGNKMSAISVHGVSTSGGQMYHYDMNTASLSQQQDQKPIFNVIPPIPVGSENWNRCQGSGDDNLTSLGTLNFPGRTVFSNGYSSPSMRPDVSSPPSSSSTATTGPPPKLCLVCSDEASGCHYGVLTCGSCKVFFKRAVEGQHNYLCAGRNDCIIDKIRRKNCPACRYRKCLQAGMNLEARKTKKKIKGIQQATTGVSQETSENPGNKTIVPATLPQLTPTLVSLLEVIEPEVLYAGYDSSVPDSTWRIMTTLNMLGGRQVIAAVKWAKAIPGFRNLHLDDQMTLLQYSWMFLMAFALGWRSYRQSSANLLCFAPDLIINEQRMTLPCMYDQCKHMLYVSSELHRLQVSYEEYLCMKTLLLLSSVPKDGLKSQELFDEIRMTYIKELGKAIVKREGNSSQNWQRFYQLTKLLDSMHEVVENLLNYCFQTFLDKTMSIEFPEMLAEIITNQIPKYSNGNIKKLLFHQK
# How it was run: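 MMTV-bla HeLa, beta-lactamase reporter; medium with 1% charcoal/dextran-stripped FBS; cpds up to 92 uM, 18 h, 37 C; CCF4 readout 460/530 nm; Hill fit → EC50, efficacy vs 0.1 uM dexamethasone = 100%.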
# [8] = qHTS assay for small molecule agonists of retinoid X receptor alpha signaling (AID 588544); conditions: HEK293T RXRa-UAS-bla, beta-lactamase reporter, 18 h; 530 nm emission
# [9] = target: Thyroid hormone receptor beta (Homo sapiens) (UniProt P10828); assay: qHTS assay for small molecule agonists of thyroid hormone receptor beta signaling (AID 588545; calls by dose curve); conditions: TR-UAS-bla GripTite HEK 293, beta-lactamase ratio, agonist mode, 18 h; series mostly up to 76.7 µM
# Chain of Thyroid hormone receptor beta (Homo sapiens) (P10828 whole entry, looked up): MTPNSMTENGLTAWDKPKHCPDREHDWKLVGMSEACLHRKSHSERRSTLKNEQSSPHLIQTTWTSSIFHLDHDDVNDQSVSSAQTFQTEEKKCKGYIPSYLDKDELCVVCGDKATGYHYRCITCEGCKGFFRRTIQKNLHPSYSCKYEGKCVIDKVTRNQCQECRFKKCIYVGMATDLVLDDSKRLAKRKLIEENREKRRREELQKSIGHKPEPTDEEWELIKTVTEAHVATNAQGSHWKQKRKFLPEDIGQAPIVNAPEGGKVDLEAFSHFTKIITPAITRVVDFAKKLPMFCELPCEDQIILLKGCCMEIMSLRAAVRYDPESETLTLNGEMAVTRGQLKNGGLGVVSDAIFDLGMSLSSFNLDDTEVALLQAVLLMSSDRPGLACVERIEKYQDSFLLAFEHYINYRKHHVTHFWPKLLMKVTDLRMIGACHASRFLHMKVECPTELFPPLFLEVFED
# How it was run: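 Cells (2500/well) were seeded, incubated 4 hrs at 37 C, dosed with a compound series, incubated 18 hrs, loaded with CCF4 dye for 2 hrs at RT, then read for fluorescence. Data were scaled between DMSO (0%) and 10 nM T3 (100%).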
# [10] = target: Voltage-gated inwardly rectifying potassium channel KCNH2 (Homo sapiens) (UniProt Q12809); assay: qHTS Assay for Small Molecule Inhibitors of the Human hERG Channel Activity (AID 588834); conditions: U2OS BacMam hERG, FluxOR thallium flux fluorescence; series mostly up to 92.2 µM;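 further: top concentration of the series differs between compounds; lower thallium flux fluorescence means stronger hERG block; nearly all actives have a fitted effect of over 50% in size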
# Chain of Voltage-gated inwardly rectifying potassium channel KCNH2 (Homo sapiens) (Q12809 whole entry, looked up): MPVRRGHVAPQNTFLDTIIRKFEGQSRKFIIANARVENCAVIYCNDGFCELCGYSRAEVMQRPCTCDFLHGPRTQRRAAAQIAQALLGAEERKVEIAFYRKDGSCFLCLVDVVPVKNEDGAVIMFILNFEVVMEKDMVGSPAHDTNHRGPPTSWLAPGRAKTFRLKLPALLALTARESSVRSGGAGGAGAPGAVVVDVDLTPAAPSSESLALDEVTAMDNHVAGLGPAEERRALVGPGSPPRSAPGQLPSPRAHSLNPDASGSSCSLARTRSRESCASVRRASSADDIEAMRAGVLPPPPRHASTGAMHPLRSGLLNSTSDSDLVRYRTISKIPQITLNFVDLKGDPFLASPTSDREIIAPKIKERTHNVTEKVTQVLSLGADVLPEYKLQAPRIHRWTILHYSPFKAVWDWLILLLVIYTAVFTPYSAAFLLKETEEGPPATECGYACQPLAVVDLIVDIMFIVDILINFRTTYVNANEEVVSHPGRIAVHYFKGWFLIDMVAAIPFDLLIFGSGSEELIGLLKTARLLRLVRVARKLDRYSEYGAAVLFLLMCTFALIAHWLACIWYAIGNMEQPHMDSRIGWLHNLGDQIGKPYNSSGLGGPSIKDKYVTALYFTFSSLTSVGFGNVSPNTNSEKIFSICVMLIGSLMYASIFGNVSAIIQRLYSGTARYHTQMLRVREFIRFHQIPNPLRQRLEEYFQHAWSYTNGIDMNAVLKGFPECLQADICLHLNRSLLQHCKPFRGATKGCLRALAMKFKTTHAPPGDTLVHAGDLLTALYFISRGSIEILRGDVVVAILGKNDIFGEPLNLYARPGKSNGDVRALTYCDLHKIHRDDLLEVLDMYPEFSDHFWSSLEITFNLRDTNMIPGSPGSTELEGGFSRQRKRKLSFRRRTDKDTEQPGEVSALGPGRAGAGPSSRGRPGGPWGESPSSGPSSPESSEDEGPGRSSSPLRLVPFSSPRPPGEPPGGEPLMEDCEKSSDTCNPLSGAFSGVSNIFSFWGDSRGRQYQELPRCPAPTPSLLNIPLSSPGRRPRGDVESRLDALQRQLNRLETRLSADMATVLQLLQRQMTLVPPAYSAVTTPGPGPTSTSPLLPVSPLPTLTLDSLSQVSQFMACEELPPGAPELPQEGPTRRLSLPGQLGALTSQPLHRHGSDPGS
# How it was run: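 Concentration-response qHTS measuring drop in thallium-sensitive dye signal. U2OS cells carrying BacMam hERG; compound exposure ~10 min, then stimulation buffer and 2 min read at 1 sec intervals.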
# [11] = qHTS assay for small molecule agonists of the antioxidant response element (ARE) signaling pathway (AID 651741; active means well fitted activation curve with a large enough effect in the signal ratio; the % refers to the signal ratio; further: potency means the concentration at half of the fitted maximal effect); conditions: HepG2 ARE-bla reporter, beta-lactamase FRET ratio, 16 h; series mostly up to 96 µM
# How it was run: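 Compounds in DMSO are pinned onto HepG2 ARE-bla cells (2,000/well) that were preincubated 5 h; plates stay 16 h at 37 C, then beta-lactamase activity is detected with LiveBLAzer B/G substrate by fluorescence.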
# [12] = qHTS assay for small molecule activators of the nuclear factor-kappa B (NF-kB) signaling pathway (AID 651749; active means well fitted activation curve with a large enough effect in the signal ratio; the % refers to the signal ratio); conditions: NF-kB-bla ME-180 cells, beta-lactamase FRET ratio, 16 h; stronger effect = higher value
# How it was run: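 Screening used 2,000 ME-180 reporter cells per well exposed to pinned compound (23 nL) or DMSO; after 16 hr at 37C, beta-lactamase expression under NF-kB control was assessed through FRET.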
# [13] = target: Tumor necrosis factor (Homo sapiens) (UniProt P01375); assay: qHTS assay to identify small molecules that stimulate Tumor Necrosis Factor-alpha (TNF-alpha) secretion (AID 651757; active means well fitted curve in the direction sought with a large enough effect in the signal ratio; the % refers to the signal ratio); conditions: Human cells, HTRF 665/615 ratio; series mostly up to 92.2 µM
# Chain of Tumor necrosis factor (Homo sapiens) (P01375 whole entry, looked up): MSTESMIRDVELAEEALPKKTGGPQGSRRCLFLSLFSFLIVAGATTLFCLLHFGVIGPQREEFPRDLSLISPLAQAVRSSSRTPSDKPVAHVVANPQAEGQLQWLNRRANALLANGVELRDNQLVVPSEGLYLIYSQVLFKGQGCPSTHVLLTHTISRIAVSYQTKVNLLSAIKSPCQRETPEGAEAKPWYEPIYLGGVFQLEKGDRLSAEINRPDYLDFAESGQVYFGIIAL
# How it was run: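 THP-1 cells (3000/well) exposed to compounds 17 hrs at 37 C. Secreted TNF-alpha detected by HTRF with cryptate- and XL665-labeled anti-TNF-alpha antibodies after 3 hr at room temperature.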
# [14] = target: Nuclear receptor ROR-gamma (Homo sapiens) (UniProt P51449); assay: qHTS assay for small molecule antagonists of the retinoid-related orphan receptor gamma (ROR-gamma) signaling pathway (AID 651802); conditions: ROR-gamma antagonist cell reporter assay; series mostly up to 92.2 µM; further: nearly all actives have a fitted effect of over 60% in size; further: potency means the concentration at half of the fitted maximal effect
# Chain of Nuclear receptor ROR-gamma (Homo sapiens) (P51449 whole entry, looked up): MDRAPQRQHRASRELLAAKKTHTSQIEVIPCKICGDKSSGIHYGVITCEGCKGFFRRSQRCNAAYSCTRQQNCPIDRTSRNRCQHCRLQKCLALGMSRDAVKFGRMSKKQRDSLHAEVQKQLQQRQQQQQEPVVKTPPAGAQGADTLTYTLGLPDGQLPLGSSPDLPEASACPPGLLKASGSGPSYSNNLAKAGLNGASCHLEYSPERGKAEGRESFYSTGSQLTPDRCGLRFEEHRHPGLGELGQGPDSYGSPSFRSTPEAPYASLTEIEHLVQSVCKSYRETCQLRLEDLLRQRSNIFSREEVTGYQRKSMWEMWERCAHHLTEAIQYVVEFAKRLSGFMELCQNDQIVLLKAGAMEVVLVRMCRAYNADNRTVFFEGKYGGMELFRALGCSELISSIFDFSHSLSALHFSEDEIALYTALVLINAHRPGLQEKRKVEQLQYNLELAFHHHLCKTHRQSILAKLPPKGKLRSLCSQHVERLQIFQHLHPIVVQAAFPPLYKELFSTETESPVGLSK
# How it was run: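 CHO cells with TET-inducible ROR-gamma and RORE-luciferase reporter, dosed then doxycycline-induced. After 16 h at 37C, One-Glo luminescence read; decreased signal indicates antagonism.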
# [15] = qHTS assay for small molecule agonists of the antioxidant response element (ARE) signaling pathway measured by Nrf2-dependant transcriptional activity (AID 720636; active means well fitted curve in the direction sought with a large enough effect in the repeat runs; an effect the other way counts as inactive or inconclusive); conditions: ARE-luc HepG2, Nrf2 luciferase reporter, 16 h; series mostly up to 92.4 µM
# How it was run: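 Nrf2-dependent transcription read as ONE-Glo luciferase signal from ARE-luc HepG2 reporter cells after 16 hr compound treatment at 37 C, 5% CO2, in assay medium with 1% dialyzed FBS.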
# [16] = qHTS assay for cell viability of the p53RE-bla HCT-116 cell line (AID 743292); conditions: p53RE-bla HCT-116 viability, ATP luminescence, 16 h; series mostly up to 95 µM; further: nearly all actives have a fitted effect of over 55% in size
# How it was run: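 ATP-based luminescent viability (CellTiter-Glo, 30 min RT) after 16 h compound treatment at 37 C of p53RE-bla HCT-116 cells, seeded at 4,000 cells/well and rested 5 h before dosing.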
# [17] = qHTS assay for small molecule activators of the human pregnane X receptor (PXR) signaling pathway (AID 720659; call rule not given here); conditions: DPX-2 HepG2 CYP3A4-luciferase, 24 h; series mostly up to 92.3 µM
# [18] = Cell Viability - NIH 3T3 (AID 541); conditions: NIH 3T3 cell viability, qHTS; activity change, negative = cytotoxicity: at 92.2 µM (top of the series); further: nearly all actives have a fitted effect of over 25% in size
# How it was run: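 Mouse NIH 3T3 fibroblasts, 1000 cells/well, rested 5 hr at 37 °C, then exposed to compound for 40 hr at 37 °C in complete medium. Viability read as intracellular ATP by CellTiter-Glo luminescence; AC50 from Hill-equation fits of concentration-response data.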
# [19] = target: Vitamin D3 receptor (Homo sapiens) (UniProt P11473); assay: qHTS assay for small molecule antagonists of vitamin D receptor signaling (AID 588541; calls by dose curve;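 further: receptor activated by calcitriol during compound treatment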); conditions: HEK293T VDR-UAS-bla, beta-lactamase ratio, antagonist mode; series mostly up to 76.7 µM
# Chain of Vitamin D3 receptor (Homo sapiens) (P11473 whole entry, looked up): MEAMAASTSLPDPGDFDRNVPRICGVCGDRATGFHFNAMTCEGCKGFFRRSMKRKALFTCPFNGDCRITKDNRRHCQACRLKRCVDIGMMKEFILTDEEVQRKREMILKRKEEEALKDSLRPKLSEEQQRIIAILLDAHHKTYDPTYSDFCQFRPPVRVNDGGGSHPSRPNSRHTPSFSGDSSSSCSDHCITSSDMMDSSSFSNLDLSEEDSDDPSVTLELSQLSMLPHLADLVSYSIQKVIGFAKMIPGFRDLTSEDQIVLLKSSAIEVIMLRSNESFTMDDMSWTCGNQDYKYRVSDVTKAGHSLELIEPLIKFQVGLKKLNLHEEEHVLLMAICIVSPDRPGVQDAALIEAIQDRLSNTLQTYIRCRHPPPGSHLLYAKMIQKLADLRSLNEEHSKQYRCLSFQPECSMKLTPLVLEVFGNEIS
# How it was run: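 VDR-UAS-bla HEK293T cells (2000/well, 2% charcoal-stripped FBS) were treated with titrated compounds plus 1-alpha,25-dihydroxyvitamin D3 (50 nM or 3 nM final) for 16 h at 37 C. CCF4 beta-lactamase fluorescence was read; Hill fits gave IC50.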
# [20] = target: Vitamin D3 receptor (Homo sapiens) (UniProt P11473); assay: qHTS assay for small molecule agonists of vitamin D receptor signaling (AID 588543; calls by dose curve); conditions: HEK293T VDR-UAS-bla, beta-lactamase ratio, 16 h; series mostly up to 76.8 µM
# How it was run: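 β-lactamase reporter, VDR-UAS-bla HEK293T, agonist mode. Cells plated 5 h at 37 °C, compound titration 16 h at 37 °C, CCF4 dye 2 h RT, ratio 460/530 nm. Hill fit → EC50, efficacy vs 50 nM 1α,25-(OH)2D3.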
SMILES,Potency [1],Potency [2],Potency [3],Potency [4],Potency [5],Potency [6],activation [7],max response [8],Potency [9],Potency [10],Potency [11],activation [12],Potency [13],Potency [14],Potency [15],Potency [16],outcome [17],"activity change, negative = cytotoxicity [18]",Potency [19],Potency [20]
CC(=O)OC1CC(C)OC(C)O1 (stereo not given),> 92 µM (inactive),inactive,inactive,inactive,inactive,inactive,0.225% (inactive) and -13.7% (inactive),-9.84% and -8.03%,inactive,inactive,61.1 µM (active),-0.185% (inactive) and -2.01% (inactive),inactive,inactive,inactive,inactive,inactive,–,–,–
C=Cc1cccc(C)c1,> 92 µM (inactive),–,inactive,inactive,inactive,inactive,-2.15% (inactive),-15.6%,inactive,inactive,inactive,–,inactive,inactive,inactive,inactive,inactive,4.07% (inactive),inactive,inactive
CCCCOC(=O)COc1ccc(Cl)cc1Cl,> 92 µM (inactive),–,inactive,inactive,inactive,inactive,–,4.2% and -8.56%,inactive,–,inactive,1.36% (inactive) and -1.12% (inactive),inactive,inactive,inactive,inactive,inactive,1.3% (inactive),inactive,inactive
O=[N+]([O-])c1ccc(F)cc1F,> 92 µM (inactive),inactive,inactive,inactive,inactive,–,–,0.464%,inactive,inactive,inactive,0.374% (inactive),inactive,inactive,inactive,inactive,inactive,–,inactive,inactive
CCCC(=O)OC(=O)CCC,> 92 µM (inactive),inactive,–,inactive,inactive,inactive,–,16.4% and -19.3%,inactive,inactive,inactive,0.205% (inactive) and -0.934% (inactive),inactive,inactive,inactive,inactive,inactive,–,–,–
CC(=O)OCc1ccc2c(c1)OCO2,> 92 µM (inactive),inactive,–,inactive,inactive,inactive,–,17.8%,inactive,inactive,inactive,–,inactive,inactive,inactive,–,inactive,–,inactive,inactive
CCC(Cl)CC(Cl)C(Cl)C(Cl)C(Cl)C(C)Cl (stereo not given),> 92 µM (inactive),–,inactive,–,inactive,inactive,4.73% (inactive),-26.2%,inactive,–,66.8 µM (active),0.226% (inactive),inactive,–,inactive,inactive,–,-16.5% (inactive),–,–
C[Si](C)(C)Cl,> 92 µM (inactive),–,inactive,inactive,inactive,inactive,10.5% (inactive),8.09%,inactive,inactive,–,1.18% (inactive),inactive,inactive,inactive,inactive,inactive,-21.3% (inactive),–,–
c1ccc2c(c1)ccc1ccccc12,> 92 µM (inactive),–,inactive,inactive,inactive,inactive,3.65% (inactive) and 10.6% (inactive),-6.28%,inactive,inactive,inactive,-1.69% (inactive) and -0.971% (inactive),inactive,inactive,inactive,inactive,inactive,-132% (active),inactive,inactive
c1ccncc1,> 92 µM (inactive),–,inactive,inactive,inactive,inactive,–,1.38%,inactive,inactive,inactive,0.644% (inactive),inactive,inactive,inactive,inactive,inactive,-13.1% (inactive),inactive,inactive
CCN(CC)c1ccc(N)cc1,44 µM (active),–,–,inactive,–,–,8.72% (inactive),–,–,–,37.6 µM (active),0.867% (inactive),–,37.6 µM (active),–,inactive,–,-96.6% (active),inactive,inactive
Nc1cnn([C@@H]2O[C@H](CO)[C@@H](O)[C@H]2O)c(=O)n1,–,inactive,inactive,inactive,inactive,inactive,-5.2% (inactive),11.7%,inactive,inactive,inactive,–,inactive,5.31 µM (active),inactive,–,inactive,4.75% (inactive),inactive,inactive
O=C1OC(=O)c2ccccc21,–,inactive,inactive,inactive,–,inactive,8.87% (inactive),-8.02%,–,inactive,inactive,0.114% (inactive),inactive,–,inactive,inactive,inactive,–,inactive,inactive
CC(=O)Nc1cccc(C)c1,> 92 µM (inactive),inactive,inactive,inactive,inactive,inactive,-1.44% (inactive),-8.8%,–,inactive,inactive,-1.12% (inactive),inactive,inactive,inactive,inactive,inactive,-12.7% (inactive),inactive,–
